Assay results reported in paper PMC7862700, “An all-to-all approach to the identification of sequence-specific readers for epigenetic DNA modifications on cytosine”.

Experiments:
Test in all cases: DAPPL (digital affinity profiling via proximity ligation, sequencing); 10 mM Tris-HCl pH 7.5, 50 mM NaCl, 1 mM DTT, 4% glycerol, room temperature, 30 min; GST-TFs on glutathione beads, 16-mer random dsDNA library, 0.1% formaldehyde crosslink after washing; high values mean tight binding
FLI1 = molecular target: T1, FLI1 (Homo sapiens, UniProt Q01543 1-452); conditions: protein: recombinant; tags: N-terminal GST; dsDNA, one strand shown
T1 sequence: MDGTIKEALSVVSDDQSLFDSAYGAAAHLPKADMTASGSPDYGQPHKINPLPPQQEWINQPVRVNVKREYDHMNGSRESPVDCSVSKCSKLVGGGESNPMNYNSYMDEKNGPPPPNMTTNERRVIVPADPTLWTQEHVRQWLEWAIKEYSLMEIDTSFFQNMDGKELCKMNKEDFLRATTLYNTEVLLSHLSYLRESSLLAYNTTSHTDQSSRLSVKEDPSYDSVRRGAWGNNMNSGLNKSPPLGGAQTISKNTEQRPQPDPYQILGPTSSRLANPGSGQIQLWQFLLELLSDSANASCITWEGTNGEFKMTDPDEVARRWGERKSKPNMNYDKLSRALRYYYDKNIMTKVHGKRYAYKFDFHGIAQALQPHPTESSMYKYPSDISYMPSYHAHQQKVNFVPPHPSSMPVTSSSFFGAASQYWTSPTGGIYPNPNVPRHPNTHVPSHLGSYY
Procedure, shortened: (§1)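 Beads coated with glutathione captured GST-fused human transcription factors that had been expressed in yeast, and the factors were then given DNA barcodes and pooled with a tag-only sample. The pools were incubated with 200 nmole of a random double-stranded 16-mer DNA library in Tris/NaCl/DTT/glycerol buffer for 30 min at room temperature, washed, crosslinked with 0.1% formaldehyde and proximity-ligated with BsaI/T4 ligase at 37 °C for 1 h. PCR amplification and Illumina NextSeq500 sequencing came last. Binding signal is each hexamer's read frequency for a factor divided by its frequency for the tag-only sample.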

ELK1 = molecular target: T2, ELK1 (Homo sapiens, UniProt P19419 1-428); conditions: protein: recombinant; tags: N-terminal GST; dsDNA, one strand shown
T2 sequence: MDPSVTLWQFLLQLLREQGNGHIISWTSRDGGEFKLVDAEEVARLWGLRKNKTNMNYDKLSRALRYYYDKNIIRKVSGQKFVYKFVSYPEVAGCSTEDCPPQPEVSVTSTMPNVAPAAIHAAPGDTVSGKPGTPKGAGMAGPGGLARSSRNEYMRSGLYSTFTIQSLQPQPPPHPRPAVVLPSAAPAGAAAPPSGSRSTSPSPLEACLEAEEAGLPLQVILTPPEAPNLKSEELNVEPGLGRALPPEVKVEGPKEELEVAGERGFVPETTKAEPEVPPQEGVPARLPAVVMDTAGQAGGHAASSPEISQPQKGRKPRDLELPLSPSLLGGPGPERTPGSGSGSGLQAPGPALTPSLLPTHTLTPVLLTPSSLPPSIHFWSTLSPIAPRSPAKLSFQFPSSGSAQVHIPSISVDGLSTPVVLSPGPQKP
Procedure, shortened: as §1

GABPA = molecular target: T3, GABPA (Homo sapiens, UniProt Q06546 1-454); conditions: protein: recombinant; tags: N-terminal GST; dsDNA, one strand shown
T3 sequence: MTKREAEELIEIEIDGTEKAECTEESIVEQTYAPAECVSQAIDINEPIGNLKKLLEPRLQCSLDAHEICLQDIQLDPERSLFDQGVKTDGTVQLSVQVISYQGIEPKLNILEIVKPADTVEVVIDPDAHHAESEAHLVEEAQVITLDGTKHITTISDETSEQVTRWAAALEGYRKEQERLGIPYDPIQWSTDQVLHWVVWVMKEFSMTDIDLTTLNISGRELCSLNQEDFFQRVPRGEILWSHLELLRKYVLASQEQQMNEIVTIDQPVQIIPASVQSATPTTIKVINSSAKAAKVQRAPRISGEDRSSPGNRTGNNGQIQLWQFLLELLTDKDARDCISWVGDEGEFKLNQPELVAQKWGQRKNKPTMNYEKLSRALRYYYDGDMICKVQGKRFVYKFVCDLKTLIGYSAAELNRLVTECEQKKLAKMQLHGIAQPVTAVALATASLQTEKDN
Procedure, shortened: as §1

ELF1 = ELF1 (Homo sapiens, UniProt P32519 1-619); conditions: protein: recombinant; tags: N-terminal GST; dsDNA, one strand shown
Procedure, shortened: as §1

SPIB = SPIB (Homo sapiens, UniProt Q01892 1-262); conditions: protein: recombinant; tags: N-terminal GST; dsDNA, one strand shown
Procedure, shortened: as §1

FEV = molecular target: T4, FEV (Homo sapiens, UniProt Q99581 1-238); conditions: protein: recombinant; tags: N-terminal GST; dsDNA, one strand shown
T4 sequence: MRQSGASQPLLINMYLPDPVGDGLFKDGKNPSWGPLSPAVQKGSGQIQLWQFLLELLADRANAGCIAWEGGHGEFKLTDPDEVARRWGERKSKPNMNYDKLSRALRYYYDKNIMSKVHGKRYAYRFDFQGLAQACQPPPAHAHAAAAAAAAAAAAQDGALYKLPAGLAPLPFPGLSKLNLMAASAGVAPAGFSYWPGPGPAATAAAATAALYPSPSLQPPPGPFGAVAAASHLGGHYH
Procedure, shortened: as §1

ETV5 = ETV5 (Homo sapiens, UniProt P41161 1-510); conditions: protein: recombinant; tags: N-terminal GST; dsDNA, one strand shown
Procedure, shortened: as §1

HSF1 = HSF1 (Homo sapiens, UniProt Q00613 1-529); conditions: protein: recombinant; tags: N-terminal GST; chain copies: 3; dsDNA, one strand shown
Procedure, shortened: as §1

SPIC = molecular target: T5, SPIC (Homo sapiens, UniProt Q8N5J4 1-248); conditions: protein: recombinant; tags: N-terminal GST; dsDNA, one strand shown
T5 sequence: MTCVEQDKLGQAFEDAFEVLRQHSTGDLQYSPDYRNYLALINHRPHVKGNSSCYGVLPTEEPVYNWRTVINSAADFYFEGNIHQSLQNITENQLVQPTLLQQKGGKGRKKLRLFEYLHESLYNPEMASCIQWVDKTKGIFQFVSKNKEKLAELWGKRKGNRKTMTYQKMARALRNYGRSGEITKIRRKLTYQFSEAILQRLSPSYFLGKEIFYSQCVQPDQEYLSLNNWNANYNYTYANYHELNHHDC
Procedure, shortened: as §1

ELK4 = molecular target: T6, ELK4 (Homo sapiens, UniProt P28324-2 1-405); conditions: protein: recombinant; tags: N-terminal GST; dsDNA, one strand shown
T6 sequence: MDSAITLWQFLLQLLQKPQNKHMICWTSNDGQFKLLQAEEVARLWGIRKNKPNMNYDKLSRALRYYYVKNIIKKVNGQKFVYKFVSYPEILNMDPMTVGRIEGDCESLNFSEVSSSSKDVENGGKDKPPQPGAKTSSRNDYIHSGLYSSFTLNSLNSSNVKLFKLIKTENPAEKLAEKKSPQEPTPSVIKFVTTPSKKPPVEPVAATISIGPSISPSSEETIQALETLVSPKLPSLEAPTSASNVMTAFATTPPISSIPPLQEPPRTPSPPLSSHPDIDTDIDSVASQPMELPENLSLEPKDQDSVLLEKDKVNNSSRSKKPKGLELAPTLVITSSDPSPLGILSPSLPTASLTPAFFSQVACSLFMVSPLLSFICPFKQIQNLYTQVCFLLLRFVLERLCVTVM
Procedure, shortened: as §1

ELF3 = molecular target: T7, ELF3 (Homo sapiens, UniProt P78545 1-371); conditions: protein: recombinant; tags: N-terminal GST; dsDNA, one strand shown
T7 sequence: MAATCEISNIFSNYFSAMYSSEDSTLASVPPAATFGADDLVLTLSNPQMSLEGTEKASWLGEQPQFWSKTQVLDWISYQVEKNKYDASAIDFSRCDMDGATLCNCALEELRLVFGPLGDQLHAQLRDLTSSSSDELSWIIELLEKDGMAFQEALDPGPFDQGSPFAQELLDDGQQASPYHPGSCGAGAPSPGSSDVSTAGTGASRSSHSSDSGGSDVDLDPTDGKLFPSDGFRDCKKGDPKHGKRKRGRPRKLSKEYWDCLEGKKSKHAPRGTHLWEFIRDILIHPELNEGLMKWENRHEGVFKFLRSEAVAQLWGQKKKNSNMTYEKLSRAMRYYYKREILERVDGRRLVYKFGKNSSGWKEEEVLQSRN
Procedure, shortened: as §1

CRX = CRX (Homo sapiens, UniProt O43186 1-299); conditions: protein: recombinant; tags: N-terminal GST; dsDNA, one strand shown
Procedure, shortened: as §1

ETV1 = ETV1 (Homo sapiens, UniProt P50549 1-477); conditions: protein: recombinant; tags: N-terminal GST; dsDNA, one strand shown
Procedure, shortened: as §1

SPI1 = SPI1 (Homo sapiens, UniProt P17947 1-270); conditions: protein: recombinant; tags: N-terminal GST; dsDNA, one strand shown
Procedure, shortened: as §1

Chain of CRX (O43186 whole entry): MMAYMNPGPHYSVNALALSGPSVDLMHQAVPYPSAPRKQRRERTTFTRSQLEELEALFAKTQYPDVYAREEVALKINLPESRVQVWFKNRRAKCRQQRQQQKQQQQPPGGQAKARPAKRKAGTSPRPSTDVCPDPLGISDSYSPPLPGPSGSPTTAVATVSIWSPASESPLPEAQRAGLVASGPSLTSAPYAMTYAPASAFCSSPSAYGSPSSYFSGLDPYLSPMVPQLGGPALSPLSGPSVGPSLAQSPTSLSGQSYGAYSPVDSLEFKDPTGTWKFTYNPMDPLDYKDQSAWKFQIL
Chain of ETV1 (P50549 whole entry): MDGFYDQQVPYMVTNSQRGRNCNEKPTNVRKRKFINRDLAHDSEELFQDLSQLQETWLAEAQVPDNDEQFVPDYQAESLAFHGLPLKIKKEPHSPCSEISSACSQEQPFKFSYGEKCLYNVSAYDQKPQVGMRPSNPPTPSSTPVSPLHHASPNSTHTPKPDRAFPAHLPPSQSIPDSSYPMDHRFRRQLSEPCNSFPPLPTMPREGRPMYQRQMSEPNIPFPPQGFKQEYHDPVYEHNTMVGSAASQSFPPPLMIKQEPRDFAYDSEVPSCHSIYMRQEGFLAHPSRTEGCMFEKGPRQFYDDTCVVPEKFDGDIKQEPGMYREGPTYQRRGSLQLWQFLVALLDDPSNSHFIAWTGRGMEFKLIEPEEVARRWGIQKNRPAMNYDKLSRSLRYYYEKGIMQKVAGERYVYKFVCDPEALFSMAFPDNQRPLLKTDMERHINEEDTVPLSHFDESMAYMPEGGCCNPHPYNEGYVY
Chain of ETV5 (P41161 whole entry): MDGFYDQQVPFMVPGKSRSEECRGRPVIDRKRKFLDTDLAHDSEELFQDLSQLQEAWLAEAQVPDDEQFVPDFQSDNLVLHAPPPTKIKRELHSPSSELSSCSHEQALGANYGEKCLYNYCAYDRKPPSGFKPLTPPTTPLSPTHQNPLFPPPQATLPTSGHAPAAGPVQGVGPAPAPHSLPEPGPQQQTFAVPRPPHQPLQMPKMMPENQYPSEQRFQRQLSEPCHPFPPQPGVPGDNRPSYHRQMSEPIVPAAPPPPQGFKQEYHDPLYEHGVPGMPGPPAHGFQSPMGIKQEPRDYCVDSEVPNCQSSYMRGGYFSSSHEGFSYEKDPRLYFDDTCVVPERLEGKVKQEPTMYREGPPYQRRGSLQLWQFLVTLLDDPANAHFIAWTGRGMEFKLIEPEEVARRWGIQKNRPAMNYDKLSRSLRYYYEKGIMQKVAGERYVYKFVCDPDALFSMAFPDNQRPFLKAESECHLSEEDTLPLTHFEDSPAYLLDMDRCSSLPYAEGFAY
Chain of ELF1 (P32519 whole entry): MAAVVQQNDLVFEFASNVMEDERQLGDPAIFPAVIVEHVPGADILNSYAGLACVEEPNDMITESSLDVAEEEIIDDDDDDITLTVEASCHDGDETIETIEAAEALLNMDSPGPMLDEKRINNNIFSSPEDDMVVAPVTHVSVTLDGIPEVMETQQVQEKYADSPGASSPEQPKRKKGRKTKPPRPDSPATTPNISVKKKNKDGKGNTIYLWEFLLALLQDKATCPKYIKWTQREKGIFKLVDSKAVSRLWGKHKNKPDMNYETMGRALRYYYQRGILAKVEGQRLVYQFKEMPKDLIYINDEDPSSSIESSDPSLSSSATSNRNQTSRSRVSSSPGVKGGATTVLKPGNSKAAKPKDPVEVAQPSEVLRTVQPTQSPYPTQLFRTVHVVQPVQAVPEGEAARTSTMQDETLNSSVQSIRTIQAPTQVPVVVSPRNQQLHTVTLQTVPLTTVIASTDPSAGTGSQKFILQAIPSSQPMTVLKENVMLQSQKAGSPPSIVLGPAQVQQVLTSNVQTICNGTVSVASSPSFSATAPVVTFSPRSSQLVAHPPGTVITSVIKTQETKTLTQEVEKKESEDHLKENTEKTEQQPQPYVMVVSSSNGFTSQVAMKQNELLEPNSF
Chain of HSF1 (Q00613 whole entry): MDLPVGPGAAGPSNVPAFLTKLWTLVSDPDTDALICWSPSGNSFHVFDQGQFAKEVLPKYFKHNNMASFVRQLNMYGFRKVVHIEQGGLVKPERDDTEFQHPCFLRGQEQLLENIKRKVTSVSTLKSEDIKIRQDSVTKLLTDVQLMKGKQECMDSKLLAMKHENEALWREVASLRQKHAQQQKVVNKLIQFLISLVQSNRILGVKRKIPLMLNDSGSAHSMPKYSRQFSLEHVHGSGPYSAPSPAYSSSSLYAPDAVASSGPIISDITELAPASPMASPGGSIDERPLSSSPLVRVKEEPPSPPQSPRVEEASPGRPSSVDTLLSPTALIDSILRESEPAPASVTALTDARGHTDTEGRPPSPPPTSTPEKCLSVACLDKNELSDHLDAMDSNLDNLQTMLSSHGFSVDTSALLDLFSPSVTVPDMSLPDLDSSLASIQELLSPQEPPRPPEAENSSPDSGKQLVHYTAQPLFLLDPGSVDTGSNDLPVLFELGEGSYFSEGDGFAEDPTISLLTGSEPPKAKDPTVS
Chain of SPIB (Q01892 whole entry): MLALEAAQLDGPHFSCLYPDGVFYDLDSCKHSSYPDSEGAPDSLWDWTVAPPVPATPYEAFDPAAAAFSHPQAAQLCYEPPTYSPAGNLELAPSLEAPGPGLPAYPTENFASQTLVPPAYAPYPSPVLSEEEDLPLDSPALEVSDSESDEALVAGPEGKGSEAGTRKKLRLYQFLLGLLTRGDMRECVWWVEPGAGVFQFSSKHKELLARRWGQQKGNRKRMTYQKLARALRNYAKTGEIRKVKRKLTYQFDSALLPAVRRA

| Sequence | binding signal (FLI1) | binding signal (ELK1) | binding signal (GABPA) | binding signal (ELF1) | binding signal (SPIB) | binding signal (FEV) | binding signal (ETV5) | binding signal (HSF1) | binding signal (SPIC) | binding signal (ELK4) | binding signal (ELF3) | binding signal (CRX) | binding signal (ETV1) | binding signal (SPI1) |
| --- | --- | --- | --- | --- | --- | --- | --- | --- | --- | --- | --- | --- | --- | --- |
| AAAGCC | 1.05 fold enrichment (6-mer frequency, TF over GST control) | 1.05 fold enrichment (6-mer frequency, TF over GST control) | 1.04 fold enrichment (6-mer frequency, TF over GST control) | 1.08 fold enrichment (6-mer frequency, TF over GST control) | 1 fold enrichment (6-mer frequency, TF over GST control) | 1.03 fold enrichment (6-mer frequency, TF over GST control) | 1.02 fold enrichment (6-mer frequency, TF over GST control) | 1.14 fold enrichment (6-mer frequency, TF over GST control) | 1.14 fold enrichment (6-mer frequency, TF over GST control) | 1.02 fold enrichment (6-mer frequency, TF over GST control) | 1.01 fold enrichment (6-mer frequency, TF over GST control) | 1.42 fold enrichment (6-mer frequency, TF over GST control) | 1.03 fold enrichment (6-mer frequency, TF over GST control) |  |
| TCATAA | 1.03 fold enrichment (6-mer frequency, TF over GST control) | 1.05 fold enrichment (6-mer frequency, TF over GST control) | 1.03 fold enrichment (6-mer frequency, TF over GST control) | 1.02 fold enrichment (6-mer frequency, TF over GST control) |  |  | 1.06 fold enrichment (6-mer frequency, TF over GST control) | 1.14 fold enrichment (6-mer frequency, TF over GST control) | 1.12 fold enrichment (6-mer frequency, TF over GST control) | 1.09 fold enrichment (6-mer frequency, TF over GST control) |  | 1.38 fold enrichment (6-mer frequency, TF over GST control) | 1.07 fold enrichment (6-mer frequency, TF over GST control) | 1.06 fold enrichment (6-mer frequency, TF over GST control) |
